Data on eleven compounds can be found in PubChem BioAssay (Tox21).

Several values for one entry are separate records, joined by “and”; a condition that tells them apart may be missing. Equal values may be shown once. A number with no mark means an inactive call. Results filed as inconclusive are left out. Activity calls are given as the source filed them. Unless noted, the call rests on the fitted dose curve; in most records, active means well fitted curve in the direction sought with a large enough effect in the repeat runs; inconclusive means weak or mixed curves; inactive means no such curve, though single readings can be large; an effect the other way counts as inactive or inconclusive.

The nature of test [1]: qHTS assay to identify small molecule agonists of H2AX - cell viability counter screen (AID 1224847; calls by dose curve;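 further: wild-type CHO-K1 cells; top concentration of the series differs between compounds; nearly all actives have a fitted effect of over 30% in size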). An outline of the steps: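 After overnight plating of 1000 CHO-K1 cells per well, a 15-concentration compound series was applied for 3 hr at 37C. Luminescence from CellTiter-Glo, read following 30 min at room temperature, reflected cell viability.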
In general terms: Quantitative high-throughput screening tests each substance at several concentrations.

A short description of test [2]: qHTS assay to identify small molecule agonists of the estrogen related receptor (ERR) signaling pathway from Tox21 library (AID 1224849; calls by dose curve; further: nearly all actives have a fitted effect of over 15% in size). As to conditions: ERR reporter cell line, ONE-Glo luciferase, 18 h; at 92.4 µM (top of the series) unless noted. In a few lines:
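ERR cells, 6 h pre-incubation 37 C/5% CO2; cpd in DMSO pinned; 18 h 37 C; ONE-Glo added, 30 min RT; luminescence read. Agonist mode, qHTS.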

The nature of test [3]: qHTS RealTime-Glo MT Cell Viability Assay in HepG2 cells - 24 hour (AID 1224867). Further: nearly all actives have a fitted effect of over 50% in size. An outline of the steps:
(§1)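 HepG2 suspension premixed with RealTime-Glo reagents is plated at 600 cells per well and left 5 h at 37 C/5% CO2. Compounds in DMSO then go in, and bioluminescence reflecting viable cell number is recorded over 40 h.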

The nature of test [4]: A CellTox Green Cytotoxicity Assay to monitor cytotoxicity in HEK293 cells - 0 hour (AID 1224869). Further: nearly all actives have a fitted effect of over 50% in size. An outline of the steps: (§2)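 Nonlytic real-time cytotoxicity: HEK293 + CellTox Green reagent plated, 5 h preincubation, pintool compound addition (23 nL in DMSO), 37 C for 40 h, fluorescence measured at successive time points.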
A short description of test [5]: qHTS RealTime-Glo MT Cell Viability Assay in HepG2 cells - 40 hour (AID 1224870). Further: nearly all actives have a fitted effect of over 50% in size. An outline of the steps:
(§3)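 Real-time viability: cells seeded at 600 per well together with NanoLuc and cell-permeant prosubstrate, compounds added after 5 h incubation. Luminescence tracked at 0, 8, 16, 24, 32 and 40 h of exposure.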

A short description of test [6]: A CellTox Green Cytotoxicity Assay to monitor cytotoxicity in HEK293 cells - 40 hour (AID 1224871). Further: nearly all actives have a fitted effect of over 45% in size. Further: potency means the concentration at half of the fitted maximal effect. In a few lines: as §2
The nature of test [7]: qHTS RealTime-Glo MT Cell Viability Assay in HEK293 cells - 16 hour (AID 1224872). Further: nearly all actives have a fitted effect of over 50% in size. Further: potency means the concentration at half of the fitted maximal effect. An outline of the steps:
(§4)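 Reads taken at 0, 8, 16, 24, 32 and 40 h from the same wells. HEK293 cells (600/well) carried RealTime-Glo reagents from seeding, with compound added after a 5 h settle at 37 C.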

Test [8] is described as follows: qHTS RealTime-Glo MT Cell Viability Assay in HepG2 cells - 8 hour (AID 1224873). Further: nearly all actives have a fitted effect of over 55% in size. An outline of the steps: as §3
Test [9] in a line: A CellTox Green Cytotoxicity Assay to monitor cytotoxicity in HEK293 cells - 24 hour (AID 1224875). Further: nearly all actives have a fitted effect of over 45% in size. Further: potency means the concentration at half of the fitted maximal effect. An outline of the steps: as §2
Test [10] is described as follows: A CellTox Green Cytotoxicity Assay to monitor cytotoxicity in HepG2 cells - 16 hour (AID 1224876). Further: nearly all actives have a fitted effect of over 45% in size. In a few lines:
(§5)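 Read-out is fluorescence of a cyanine dye excluded from live cells that stains DNA of dead HepG2 cells, with signal proportional to cytotoxicity. Plates were read at 0, 8, 16, 24, 32 and 40 h after compound addition.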

Test [11] is described as follows: qHTS RealTime-Glo MT Cell Viability Assay in HepG2 cells - 32 hour (AID 1224877). Further: nearly all actives have a fitted effect of over 55% in size. An outline of the steps: as §1
Test [12] can be described thus: A CellTox Green Cytotoxicity Assay to monitor cytotoxicity in HepG2 cells - 24 hour (AID 1224878). Further: nearly all actives have a fitted effect of over 45% in size. In a few lines: as §5
Test [13] can be described thus: A CellTox Green Cytotoxicity Assay to monitor cytotoxicity in HepG2 cells - 40 hour (AID 1224879). Further: nearly all actives have a fitted effect of over 40% in size. An outline of the steps: as §5
The nature of test [14]: qHTS RealTime-Glo MT Cell Viability Assay in HEK293 cells - 0 hour (AID 1224880). An outline of the steps: (§6)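 Cells were seeded together with NanoLuc luciferase and a prosubstrate that viable cells reduce to a luciferase substrate. After a 5 h incubation at 37 C/5% CO2, compounds were added and luminescence was measured repeatedly during 40 h of treatment.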
Test [15] can be described thus: A CellTox Green Cytotoxicity Assay to monitor cytotoxicity in HEK293 cells - 32 hour (AID 1224881). Further: nearly all actives have a fitted effect of over 40% in size. Further: potency means the concentration at half of the fitted maximal effect. In a few lines:
as §2

A short description of test [16]: qHTS assay to identify small molecule agonists of the hypoxia (HIF-1) signaling pathway (AID 1224846; active means well fitted activation curve with a large enough effect in the signal ratio in the repeat runs, not every such curve was filed as active; the % refers to the signal ratio). In a few lines: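 Cell line: CellSensor HRE-bla ME-180; 2,000 cells/well; 0.5% dialyzed FBS; 5 h preincubation; DMSO compound pin transfer; 17 h, 37C, 5% CO2; CCF4-AM added; bla FRET signal scored for activation.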
Test [17] in a line: qHTS RealTime-Glo MT Cell Viability Assay in HEK293 cells - 32 hour (AID 1224868). Further: nearly all actives have a fitted effect of over 50% in size. Further: potency means the concentration at half of the fitted maximal effect. In a few lines:
as §4

A short description of test [18]: qHTS RealTime-Glo MT Cell Viability Assay in HEK293 cells - 40 hour (AID 1224874). Further: nearly all actives have a fitted effect of over 50% in size. Further: potency means the concentration at half of the fitted maximal effect. As to conditions: RealTime-Glo luminescence; max response: stronger effect = lower value. In a few lines: as §6
The nature of test [19]: qHTS assay to identify small molecule antagonists of the estrogen related receptor (ERR) signaling pathway from Tox21 library (AID 1224848). Further: nearly all actives have a fitted effect of over 50% in size. An outline of the steps: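 Antagonist-mode screen of the Tox21 10K library in an NTP-provided ERR reporter cell line; 18 h compound exposure at 37 C, luminescence measured with ONE-Glo.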
On the % scale 0 is the no-effect control and ±100 the full control effect.

Regarding `Nc1nc(N)c2nc(CNc3ccc(C(=O)N[C@@H](CCC(=O)O)C(=O)O)cc3)cnc2n1`, the Potency entry in test [1], in [3], in test [4], in [5], in test [6] and in test [7] was “inactive” in each case. Besides, the Potency entry in test [8], in [9], in [10], in test [11], in test [12] and in test [13] was “inactive” throughout. Also, the Potency entry in test [14] and in test [15] was “inactive” in each case. The activity change, positive = activation in test [2] is -62.3%.
Take `Cn1sccc1=O`: the Potency entry in test [1], in test [3], in test [4], in [5], in [6] and in test [7] was “inactive” throughout. In addition, the Potency entry in [8], in test [9], in [10], in test [11], in test [12] and in test [15] was “inactive” in each case. Besides, the activity change, positive = activation in [2] was -14.6% and -29.4%.
Regarding `CCCCCCCCCCCCCCCBr`, the result in [16] was inactive. The Potency result in test [1], in test [17], in test [4], in test [5], in test [6] and in test [7] was “inactive” throughout. Further, the Potency entry in test [8], in [9], in test [10], in test [11], in [12] and in test [13] was “inactive” each time. The Potency entry in test [15] is “inactive”. Further, the max response in test [18] was -1.7%.
Consider `COc1cc(C(C)(C)C)c(O)c(C(C)(C)C)c1`, for which the call in test [16] was inactive. In addition, the activity change, positive = activation in test [2] is -4.21%. Also, the Potency entry in test [3], in test [17], in test [4], in [5], in test [7] and in test [8] was “inactive” in each case. The Potency entry in [11] and in [14] was “inactive” each time. For the same compound, the Potency in [6], in [9] and in test [15] was 43.6 µM (active) each time. Also, the max response in [18] was 1.44%.
In the case of `CCCCOc1cc(C(=O)OCCN(CC)CC)ccc1N`, the compound was classed as inactive in [16]. Further, the Potency entry in test [1], in test [17], in [4], in test [5], in test [7] and in test [8] was “inactive” throughout. Also, the Potency result in [11] and in test [14] was “inactive” throughout. Further, the max response in test [18] is -18%.
Consider `Oc1ccc(Cc2ccccc2)cc1`, for which the compound was called inactive in [16]. Also, the Potency result in test [19], in test [3], in test [4], in test [5], in test [8] and in [10] was “inactive” in each case. Besides, the Potency result in [11] and in [14] was “inactive” throughout. In addition, the activity change, positive = activation in test [2] was 2.56%. Also, the Potency is 36 µM (active) in test [17], 36 µM (active) in test [7] and 40.4 µM (active) in [18].
For `ClC(Cl)(Cl)c1ccc(C(Cl)(Cl)Cl)cc1`, in test [16], the compound was classed as inactive. Also, the Potency entry in test [3], in test [17], in test [4], in test [5], in test [7] and in test [9] was “inactive” in each case. In addition, the Potency result in [10], in [11], in test [12], in [13] and in test [14] was “inactive” in each case. The max response in test [18] was -9.34%.
Take `COCCO`: the result in test [16] was inactive. In addition, the Potency result in [1], in test [17], in test [4], in test [5], in test [6] and in test [7] was “inactive” throughout. The Potency result in [8], in test [9], in [10], in test [11], in test [12] and in test [14] was “inactive” each time. In addition, the Potency result in test [15] is “inactive”. In test [18], the max response is 11.8%.
Take `COc1ccc([C@@H]2Sc3ccccc3N(CCN(C)C)C(=O)[C@@H]2OC(C)=O)cc1`: the Potency result in test [1], in test [3], in test [4], in test [5], in test [6] and in [7] was “inactive” throughout. Besides, the Potency result in test [8], in test [9], in [10], in test [11], in test [12] and in [13] was “inactive” each time. Besides, the Potency entry in test [14] and in test [15] was “inactive” in each case. In addition, in test [2], the activity change, positive = activation is -33.7% [at 42.5 µM].
As to `Cc1ccc(C(C)c2ccc(C)c(C)c2)cc1C`, in [16], the result was inactive. Also, the Potency result in test [17], in [4], in test [5], in test [6], in test [7] and in [8] was “inactive” each time. Also, the Potency entry in test [9], in test [10], in test [11], in test [12], in [13] and in test [14] was “inactive” each time. In addition, the Potency result in test [15] is “inactive”. In test [18], the max response is -0.95%.
For `CC1CCc2cc(F)cc3c(=O)c(C(=O)O)cn1c23` (configuration not stated), the Potency result in [1], in test [3], in test [17], in test [4], in [5] and in test [6] was “inactive” each time. For the same compound, the Potency result in test [7], in [9], in test [10], in [11], in test [12] and in test [14] was “inactive” in each case. In test [15], the Potency result is “inactive”. Further, the max response in test [18] is 7.68%.
